Holding throughout (experiment): PBM; 200 nM protein, PBS
Conditions in all cases: dsDNA, one strand shown

Test [1] has as its target T1, NKX2-4 (Homo sapiens, UniProt Q9H2Z4 175-261, P217L).
T1 sequence: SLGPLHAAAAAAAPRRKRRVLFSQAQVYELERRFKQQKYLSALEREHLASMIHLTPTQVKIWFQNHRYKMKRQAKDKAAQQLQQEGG

In test [2] the target is T2, NKX2-4 (Homo sapiens, UniProt Q9H2Z4 175-261, T231S).
T2 sequence: T1 sequence with L43P, T57S

Test [3] concerns the target T3, NKX2-4 (Homo sapiens, UniProt Q9H2Z4 175-261).
T3 sequence: T1 sequence with L43P

For test [4], the target named is T4, NKX2-6 (Homo sapiens, UniProt A6NCS4 118-204, R150C).
T4 sequence: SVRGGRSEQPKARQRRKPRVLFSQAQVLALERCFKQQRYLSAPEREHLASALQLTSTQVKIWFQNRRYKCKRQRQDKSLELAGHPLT

For test [5], the target named is T5, NKX2-4 (Homo sapiens, UniProt Q9H2Z4 175-261, R246Q).
T5 sequence: T1 sequence with L43P, R72Q

Test [6] concerns the target T6, PAX4 (Homo sapiens, UniProt O43316 9-242, R200K).
T6 sequence: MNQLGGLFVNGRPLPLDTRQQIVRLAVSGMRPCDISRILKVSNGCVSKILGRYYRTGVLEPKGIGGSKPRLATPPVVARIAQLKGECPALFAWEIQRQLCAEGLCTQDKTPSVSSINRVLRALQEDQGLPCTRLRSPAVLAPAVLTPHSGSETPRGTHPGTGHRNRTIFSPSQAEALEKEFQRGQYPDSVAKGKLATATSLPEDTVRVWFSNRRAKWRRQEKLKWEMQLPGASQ

Test [7] deals with T7, PAX4 (Homo sapiens, UniProt O43316 9-242).
T7 sequence: T6 sequence with K192R

In test [8] the target is ALX3 (Homo sapiens, UniProt O95076 139-225, N203Q).
For test [9], the target named is T8, PAX4 (Homo sapiens, UniProt O43316 9-242, R200Q).
T8 sequence: T6 sequence with K192Q

Test [10] deals with T9, PAX4 (Homo sapiens, UniProt O43316 9-242, F177V).
T9 sequence: T6 sequence with F169V, K192R

In test [11] the target is ALX3 (Homo sapiens, UniProt O95076 139-225).
Test [12] concerns the target T10, PAX4 (Homo sapiens, UniProt O43316 9-242, F177Y).
T10 sequence: T6 sequence with F169Y, K192R

The target of test [13] is VAX1 (Homo sapiens, UniProt Q5SQQ9 86-172).
Test [14] concerns the target ALX3 (Homo sapiens, UniProt O95076 139-225, L168Q).
The target of test [15] is ALX3 (Homo sapiens, UniProt O95076 139-225, L168V).
The target of test [16] is VAX1 (Homo sapiens, UniProt Q5SQQ9 86-172, T142I).
For test [17], the target named is T11, PAX4 (Homo sapiens, UniProt O43316 9-242, R227W).
T11 sequence: T6 sequence with K192R, R219W

Test [18] addresses ALX3 (Homo sapiens, UniProt O95076 139-225, N203S).
For test [19], the target named is VAX1 (Homo sapiens, UniProt Q5SQQ9 86-172, K157R).
The target in test [20] is HOXB6 (Homo sapiens, UniProt P17509 132-218, K202E).
Test [21] concerns the target HOXB6 (Homo sapiens, UniProt P17509 132-218).
Test [22] has as its target HOXC9 (Homo sapiens, UniProt P31274 178-260, K195R).
The target of test [23] is HOXC9 (Homo sapiens, UniProt P31274 178-260).
The target of test [24] is PITX2 (Homo sapiens, UniProt Q99697 72-157).
The target in test [25] is HOXC9 (Homo sapiens, UniProt P31274 178-260, R193K).
In test [26] the target is HOXC9 (Homo sapiens, UniProt P31274 178-260, R222W).
For test [27], the target named is HOXA2 (Homo sapiens, UniProt O43364 129-215, R185T).
For test [28], the target named is HOXA2 (Homo sapiens, UniProt O43364 129-215, R185K).
Test [29] has as its target PROP1 (Homo sapiens, UniProt O75360 56-141).
For test [30], the target named is PROP1 (Homo sapiens, UniProt O75360 56-141, R99H).
For test [31], the target named is PROP1 (Homo sapiens, UniProt O75360 56-141, F88S).
Test [32] deals with HOXA2 (Homo sapiens, UniProt O43364 129-215, Y150S).
For test [33], the target named is HOXA2 (Homo sapiens, UniProt O43364 129-215).

Numbering of substitutions follows the chain as printed.

ALX3 (Homo sapiens, UniProt O95076 139-225, N203Q), sequence (O95076 139-225 N203Q): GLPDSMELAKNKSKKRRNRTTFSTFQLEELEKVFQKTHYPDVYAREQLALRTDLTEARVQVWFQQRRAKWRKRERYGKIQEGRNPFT
HOXB6 (Homo sapiens, UniProt P17509 132-218), sequence (P17509 132-218): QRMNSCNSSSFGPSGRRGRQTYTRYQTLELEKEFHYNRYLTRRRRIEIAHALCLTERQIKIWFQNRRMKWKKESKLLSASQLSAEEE
ALX3 (Homo sapiens, UniProt O95076 139-225), sequence (O95076 139-225): as the sequence (O95076 139-225 N203Q) above, with Q65N counted along it
ALX3 (Homo sapiens, UniProt O95076 139-225, N203S), sequence (O95076 139-225 N203S): as the sequence (O95076 139-225 N203Q) above, with Q65S counted along it
ALX3 (Homo sapiens, UniProt O95076 139-225, L168V), sequence (O95076 139-225 L168V): as the sequence (O95076 139-225 N203Q) above, with L30V, Q65N counted along it
HOXB6 (Homo sapiens, UniProt P17509 132-218, K202E), sequence (P17509 132-218 K202E): as the sequence (P17509 132-218) above, with K71E counted along it
ALX3 (Homo sapiens, UniProt O95076 139-225, L168Q), sequence (O95076 139-225 L168Q): as the sequence (O95076 139-225 N203Q) above, with L30Q, Q65N counted along it
HOXA2 (Homo sapiens, UniProt O43364 129-215), sequence (O43364 129-215): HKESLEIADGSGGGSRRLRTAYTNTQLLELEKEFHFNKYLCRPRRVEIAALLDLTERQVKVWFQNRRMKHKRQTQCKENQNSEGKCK
PROP1 (Homo sapiens, UniProt O75360 56-141, F88S), sequence (O75360 56-141 F88S): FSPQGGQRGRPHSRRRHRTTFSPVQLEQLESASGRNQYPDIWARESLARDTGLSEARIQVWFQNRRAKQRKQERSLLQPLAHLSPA
HOXA2 (Homo sapiens, UniProt O43364 129-215, R185K), sequence (O43364 129-215 R185K): as the sequence (O43364 129-215) above, with R57K counted along it
HOXA2 (Homo sapiens, UniProt O43364 129-215, R185T), sequence (O43364 129-215 R185T): as the sequence (O43364 129-215) above, with R57T counted along it
HOXC9 (Homo sapiens, UniProt P31274 178-260, R222W), sequence (P31274 178-260 R222W): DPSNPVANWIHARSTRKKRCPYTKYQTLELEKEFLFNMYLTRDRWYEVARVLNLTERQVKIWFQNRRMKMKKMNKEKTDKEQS
HOXA2 (Homo sapiens, UniProt O43364 129-215, Y150S), sequence (O43364 129-215 Y150S): as the sequence (O43364 129-215) above, with Y22S counted along it
VAX1 (Homo sapiens, UniProt Q5SQQ9 86-172), sequence (Q5SQQ9 86-172): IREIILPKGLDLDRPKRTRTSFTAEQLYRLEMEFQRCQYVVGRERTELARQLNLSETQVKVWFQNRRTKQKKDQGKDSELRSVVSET
HOXC9 (Homo sapiens, UniProt P31274 178-260), sequence (P31274 178-260): as the sequence (P31274 178-260 R222W) above, with W45R counted along it
VAX1 (Homo sapiens, UniProt Q5SQQ9 86-172, T142I), sequence (Q5SQQ9 86-172 T142I): as the sequence (Q5SQQ9 86-172) above, with T57I counted along it
PROP1 (Homo sapiens, UniProt O75360 56-141, R99H), sequence (O75360 56-141 R99H): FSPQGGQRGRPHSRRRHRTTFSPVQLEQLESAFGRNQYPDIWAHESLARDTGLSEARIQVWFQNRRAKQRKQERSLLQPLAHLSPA
HOXC9 (Homo sapiens, UniProt P31274 178-260, R193K), sequence (P31274 178-260 R193K): as the sequence (P31274 178-260 R222W) above, with R16K, W45R counted along it
VAX1 (Homo sapiens, UniProt Q5SQQ9 86-172, K157R), sequence (Q5SQQ9 86-172 K157R): as the sequence (Q5SQQ9 86-172) above, with K72R counted along it
PROP1 (Homo sapiens, UniProt O75360 56-141), sequence (O75360 56-141): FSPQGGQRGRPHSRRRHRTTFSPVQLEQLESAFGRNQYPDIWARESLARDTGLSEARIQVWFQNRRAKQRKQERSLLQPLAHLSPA
HOXC9 (Homo sapiens, UniProt P31274 178-260, K195R), sequence (P31274 178-260 K195R): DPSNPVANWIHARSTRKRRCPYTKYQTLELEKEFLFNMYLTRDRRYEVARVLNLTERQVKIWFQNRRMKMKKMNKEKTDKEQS

As for ACTCAAGT, the binding signal was 12.4 upbm affinity estimate (log intensity, higher = more binding, comparable within an allelic series) in test [1]; 12.9 upbm affinity estimate (log intensity, higher = more binding, comparable within an allelic series) in test [2]; 12.3 upbm affinity estimate (log intensity, higher = more binding, comparable within an allelic series) in [3]; 11.4 upbm affinity estimate (log intensity, higher = more binding, comparable within an allelic series) in test [4]; 12.9 upbm affinity estimate (log intensity, higher = more binding, comparable within an allelic series) in test [5].
Consider CCCGGCGC, for which the binding signal was 9.45 upbm affinity estimate (log intensity, higher = more binding, comparable within an allelic series) in test [1]; 9.31 upbm affinity estimate (log intensity, higher = more binding, comparable within an allelic series) in [2]; 9.17 upbm affinity estimate (log intensity, higher = more binding, comparable within an allelic series) in test [6]; 9.1 upbm affinity estimate (log intensity, higher = more binding, comparable within an allelic series) in test [7]; 9.49 upbm affinity estimate (log intensity, higher = more binding, comparable within an allelic series) in test [3]; 7.83 upbm affinity estimate (log intensity, higher = more binding, comparable within an allelic series) in [8]. Also, the binding signal in test [9] is 9.2 upbm affinity estimate (log intensity, higher = more binding, comparable within an allelic series); in [10], 9.03 upbm affinity estimate (log intensity, higher = more binding, comparable within an allelic series); in [11], 7.67 upbm affinity estimate (log intensity, higher = more binding, comparable within an allelic series); in test [5], 9.55 upbm affinity estimate (log intensity, higher = more binding, comparable within an allelic series); in test [12], 9.02 upbm affinity estimate (log intensity, higher = more binding, comparable within an allelic series); in [13] it was 7.45 upbm affinity estimate (log intensity, higher = more binding, comparable within an allelic series). The binding signal in test [14] is 7.69 upbm affinity estimate (log intensity, higher = more binding, comparable within an allelic series); in test [15], 7.67 upbm affinity estimate (log intensity, higher = more binding, comparable within an allelic series); in [16] it was 7.15 upbm affinity estimate (log intensity, higher = more binding, comparable within an allelic series); in test [17] it was 9.13 upbm affinity estimate (log intensity, higher = more binding, comparable within an allelic series); in test [18] it was 7.82 upbm affinity estimate (log intensity, higher = more binding, comparable within an allelic series); in test [19], 7.47 upbm affinity estimate (log intensity, higher = more binding, comparable within an allelic series).
With AAAGGCGG, the binding signal in test [1] was 9.6 upbm affinity estimate (log intensity, higher = more binding, comparable within an allelic series); in [2], 9.51 upbm affinity estimate (log intensity, higher = more binding, comparable within an allelic series); in [3] it was 9.55 upbm affinity estimate (log intensity, higher = more binding, comparable within an allelic series); in [4] it was 9.54 upbm affinity estimate (log intensity, higher = more binding, comparable within an allelic series); in test [5] it was 9.58 upbm affinity estimate (log intensity, higher = more binding, comparable within an allelic series).
Regarding AGCTGCGG, the binding signal in test [1] was 9.39 upbm affinity estimate (log intensity, higher = more binding, comparable within an allelic series); in [2], 9.21 upbm affinity estimate (log intensity, higher = more binding, comparable within an allelic series); in [3], 9.33 upbm affinity estimate (log intensity, higher = more binding, comparable within an allelic series); in test [5], 9.45 upbm affinity estimate (log intensity, higher = more binding, comparable within an allelic series).
As for CCCTCATA, the binding signal is 11.6 upbm affinity estimate (log intensity, higher = more binding, comparable within an allelic series) in test [1]; 11.8 upbm affinity estimate (log intensity, higher = more binding, comparable within an allelic series) in test [2]; 11.5 upbm affinity estimate (log intensity, higher = more binding, comparable within an allelic series) in test [3].
Consider ACCATTGA, for which the binding signal is 11.3 upbm affinity estimate (log intensity, higher = more binding, comparable within an allelic series) in test [1]; 11.5 upbm affinity estimate (log intensity, higher = more binding, comparable within an allelic series) in test [2]; 11.3 upbm affinity estimate (log intensity, higher = more binding, comparable within an allelic series) in test [3]; 9.55 upbm affinity estimate (log intensity, higher = more binding, comparable within an allelic series) in [20]; 11.5 upbm affinity estimate (log intensity, higher = more binding, comparable within an allelic series) in [5]; 10.2 upbm affinity estimate (log intensity, higher = more binding, comparable within an allelic series) in [21].
Turning to CGCGCCCG, the binding signal in test [1] was 9.29 upbm affinity estimate (log intensity, higher = more binding, comparable within an allelic series); in test [22] it was 9.51 upbm affinity estimate (log intensity, higher = more binding, comparable within an allelic series); in test [2], 9.29 upbm affinity estimate (log intensity, higher = more binding, comparable within an allelic series); in test [3] it was 9.39 upbm affinity estimate (log intensity, higher = more binding, comparable within an allelic series); in test [23], 9.64 upbm affinity estimate (log intensity, higher = more binding, comparable within an allelic series); in test [24], 7.51 upbm affinity estimate (log intensity, higher = more binding, comparable within an allelic series). The binding signal in test [25] is 9.54 upbm affinity estimate (log intensity, higher = more binding, comparable within an allelic series); in test [5] it was 9.3 upbm affinity estimate (log intensity, higher = more binding, comparable within an allelic series); in test [26], 9.66 upbm affinity estimate (log intensity, higher = more binding, comparable within an allelic series).
In the case of CCCGGGCC, the binding signal in test [1] was 9.16 upbm affinity estimate (log intensity, higher = more binding, comparable within an allelic series); in [2] it was 8.94 upbm affinity estimate (log intensity, higher = more binding, comparable within an allelic series); in test [6] it was 9.02 upbm affinity estimate (log intensity, higher = more binding, comparable within an allelic series); in test [7], 9.01 upbm affinity estimate (log intensity, higher = more binding, comparable within an allelic series); in test [3], 9.18 upbm affinity estimate (log intensity, higher = more binding, comparable within an allelic series); in [20], 8.77 upbm affinity estimate (log intensity, higher = more binding, comparable within an allelic series). The binding signal in test [27] is 7.21 upbm affinity estimate (log intensity, higher = more binding, comparable within an allelic series); in test [8], 7.64 upbm affinity estimate (log intensity, higher = more binding, comparable within an allelic series); in [9], 9.07 upbm affinity estimate (log intensity, higher = more binding, comparable within an allelic series); in test [28], 10.1 upbm affinity estimate (log intensity, higher = more binding, comparable within an allelic series); in test [10] it was 8.94 upbm affinity estimate (log intensity, higher = more binding, comparable within an allelic series); in test [11], 7.66 upbm affinity estimate (log intensity, higher = more binding, comparable within an allelic series). The binding signal in [5] was 9.15 upbm affinity estimate (log intensity, higher = more binding, comparable within an allelic series); in test [12], 8.97 upbm affinity estimate (log intensity, higher = more binding, comparable within an allelic series); in test [29] it was 6.58 upbm affinity estimate (log intensity, higher = more binding, comparable within an allelic series); in test [30], 6.56 upbm affinity estimate (log intensity, higher = more binding, comparable within an allelic series); in [14], 7.63 upbm affinity estimate (log intensity, higher = more binding, comparable within an allelic series); in [15], 7.64 upbm affinity estimate (log intensity, higher = more binding, comparable within an allelic series). For the same sequence, the binding signal in [31] is 6.14 upbm affinity estimate (log intensity, higher = more binding, comparable within an allelic series); in test [17], 9.08 upbm affinity estimate (log intensity, higher = more binding, comparable within an allelic series); in test [32], 10.2 upbm affinity estimate (log intensity, higher = more binding, comparable within an allelic series); in [18], 7.61 upbm affinity estimate (log intensity, higher = more binding, comparable within an allelic series); in test [33], 7.08 upbm affinity estimate (log intensity, higher = more binding, comparable within an allelic series); in [21], 8.77 upbm affinity estimate (log intensity, higher = more binding, comparable within an allelic series).
